“And” between values parts separate entries of the source, which are not always exact repeats. Equal values may be shown once. Results filed as inconclusive are left out. The source made the active and inactive calls. The calls were made as follows, unless noted: active = hit-call score of the fitted dose curve at least 0.9, where 1 is the maximum; inactive = score below 0.9.
Experiments:
[1] = biological target: Bile acid receptor (Homo sapiens) (UniProt Q96RI1); assay: ATG_FXR_TRANS: Attagene TRANS-FACTORIAL HepG2 Assay for Farnesoid X Receptor (FXR) (AID 2282979; active = hit-call score of the fitted dose curve at least 0.9, where 1 is the maximum;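 also: hits raise reporter mRNA above DMSO so AC50 marks FXR activation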); settings: HepG2 Attagene TRANS FXR-GAL4 reporter transcription
In short: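 HepG2 cells transiently transfected with reporter constructs in which a chimeric FXR-GAL4 protein drives a GAL4-UAS reporter; 24 h compound exposure. Reporter mRNA measured by RT-PCR, FAM labelling, HpaI digestion and capillary electrophoresis; gain-of-signal versus DMSO.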

[2] = ATG_M_06_TRANS: Attagene TRANS-FACTORIAL HepG2 Assay for M06 Transcription Factor (Internal Marker) (AID 2282983; active = hit-call score of the fitted dose curve at least 0.9, where 1 is the maximum); settings: HepG2 Attagene TRANS M06 internal marker reporter
In short: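 In this multiplexed HepG2 system, compounds are incubated 24 h with cells carrying GAL4-UAS reporter units. Reporter RNA is amplified and resolved by capillary electrophoresis, and induction is scored against DMSO.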

[3] = biological target: Nuclear receptor subfamily 4 group A member 2 (Homo sapiens) (UniProt P43354); assay: ATG_NURR1_TRANS: Attagene TRANS-FACTORIAL HepG2 Assay for human Nuclear Receptor Related Protein 1 (NURR1) (AID 2282985; active = hit-call score of the fitted dose curve at least 0.9, where 1 is the maximum); settings: HepG2 Attagene TRANS reporter, mRNA readout
In short: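 Endpoint: reporter mRNA increase relative to DMSO. HepG2 cells transfected with reporter units, treated 24 h; RNA processed by RT-PCR, labelling, HpaI digestion and capillary electrophoresis.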

[4] = biological target: Transcriptional activator Myb (Homo sapiens) (UniProt P10242); assay: ATG_Myb_CIS: Attagene CIS-FACTORIAL HepG2 Assay for human Myeloblastosis (Myb) Proto-Oncogene Transcription Factor (AID 2282986); settings: HepG2 Attagene CIS-FACTORIAL Myb reporter transcription; actives raise or lower the signal
In short: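 Transiently transfected HepG2 cells carrying a multiplexed cis-promoter reporter set report endogenous Myb activity after 24 h compound exposure. Reporter mRNA is read by RT-PCR with capillary electrophoresis of fluorescent products, fitted bidirectionally against DMSO.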

[5] = biological target: Nuclear respiratory factor 1 (Homo sapiens) (UniProt Q16656); assay: ATG_NRF1_CIS: Attagene CIS-FACTORIAL HepG2 Assay for human Nuclear Respiratory Factor 1 (NRF1) Orphan Gene (AID 2282987); settings: HepG2 NRF1 cis-element reporter, Attagene multiplex; actives raise or lower the signal
In short: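 HepG2 cells transiently transfected with multiple cis-regulated reporter units, exposed 24 h. Reporter mRNAs measured by RT-PCR, fluorescent labelling, HpaI digestion and capillary electrophoresis; bidirectional fitting against DMSO.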

[6] = ATG_NFI_CIS: Attagene CIS-FACTORIAL HepG2 Assay for human Nuclear Factor I (NFI) (AID 2282989); settings: HepG2 cis-regulatory reporter, NFI response element transcription; actives raise or lower the signal
In short: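 Reporter transcription driven by endogenous transcription factors in HepG2 cells; 24 h treatment. Quantitation by labelled RT-PCR fragments on capillary electrophoresis, gain- or loss-of-signal relative to DMSO.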

[7] = biological target: Myc proto-oncogene protein (Homo sapiens) (UniProt P01106); assay: ATG_Myc_CIS: Attagene CIS-FACTORIAL HepG2 Assay for human Myelocytomatosis (Myc) Proto-Oncogene Transcription Factor (AID 2282990); settings: HepG2, Attagene cis-reporter transcription factor activity; actives raise or lower the signal
In short: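 Transiently transfected HepG2 cells bearing cis-promoter reporter units for endogenous transcription factors; 24 h exposure. Reporter mRNA measured by RT-PCR, 6-FAM primer extension, HpaI cut and capillary electrophoresis; bidirectional fit relative to DMSO.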

[8] = ATG_NF_kB_CIS: Attagene CIS-FACTORIAL HepG2 Assay for human Nuclear Factor Kappa B (NF-kB) (AID 2282991); settings: HepG2 Attagene cis-factorial NF-kB reporter mRNA; actives raise or lower the signal
In short: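 HepG2 cells transfected with cis-promoter-driven reporter units, so endogenous transcription factor activity is measured. Reporter mRNA quantified 24 h after dosing by RT-PCR and capillary electrophoresis, with bidirectional fitting against DMSO.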

[9] = ATG_NRF2_ARE_CIS: Attagene CIS-FACTORIAL HepG2 Assay for human Nuclear Factor Erythroid 2 Related Factor 2 (NFR2) response to Antioxidant Response Elements (ARE) (AID 2282992); settings: HepG2 Attagene ARE/NRF2 reporter, transcription factor activity; actives raise or lower the signal
In short: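 Endogenous transcription factor activity read out as reporter transcript levels (RT-PCR plus capillary electrophoresis, fluorescence) in transiently transfected HepG2 cells. Measured at 24 h after dosing; gain or loss of signal fitted versus DMSO.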

[10] = ATG_Oct_MLP_CIS: Attagene CIS-FACTORIAL HepG2 Assay for human Octamer-Binding Transcription Factor (Oct) (AID 2282993); settings: HepG2 Attagene cis-factorial Oct reporter, mRNA; actives raise or lower the signal
In short: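 Transfected HepG2 cells, 24 h treatment. Reporter mRNA quantified by RT-PCR–capillary electrophoresis; bidirectional fitting against DMSO.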

[11] = biological target: Cellular tumor antigen p53 (Homo sapiens) (UniProt P04637); assay: ATG_p53_CIS: Attagene CIS-FACTORIAL HepG2 Assay for human p53 Transcription Factor (AID 2282994); settings: HepG2 p53 cis-element reporter, Attagene mRNA; actives raise or lower the signal
In short: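 Endogenous p53 activity read in transiently transfected HepG2 from a cis-element-driven reporter transcript after 24 h exposure. RNA reverse-transcribed, PCR-amplified, fluorescently labelled and sized by capillary electrophoresis; gain or loss fitted against DMSO baseline.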

[12] = BSK_3C_TissueFactor: BioMAP Diversity Plus: 3C Assay for Tissue Factor Biomarker Activity (AID 2282997); settings: BioMAP 3C HUVEC, tissue factor biomarker readout; actives raise or lower the signal
In short: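 Readout: Tissue Factor ELISA. Cells: human primary umbilical vein endothelium. Time: 24 h after dosing. Analysis: bidirectional fit, DMSO baseline.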

[13] = BSK_3C_uPAR: BioMAP Diversity Plus: 3C Assay for Urokinase-type plasminogen activator receptor (uPAR) Biomarker Activity (AID 2282998); settings: BioMAP 3C HUVEC, uPAR biomarker ELISA; actives raise or lower the signal
In short: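 Readout: ELISA for surface uPAR. System: human umbilical vein endothelial primary cells, 24 h after chemical exposure. Analysis: bidirectional fit, DMSO baseline.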

[14] = BSK_3C_VCAM1: BioMAP Diversity Plus: 3C Assay for Vascular cell adhesion molecule 1 (VCAM1) Biomarker Activity (AID 2282999); settings: BioMAP 3C HUVEC, VCAM1 ELISA, cytokine-stimulated; actives raise or lower the signal
In short: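 HUVEC primary cells, 24 h compound exposure; VCAM-1 by ELISA; gain/loss of signal fitted bidirectionally vs DMSO baseline.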

[15] = biological target: Hepatocyte nuclear factor 4-alpha (Homo sapiens) (UniProt P41235); assay: ATG_HNF4a_TRANS: Attagene TRANS-FACTORIAL HepG2 Assay for human Hepatocyte Nuclear Factor 4 alpha (HNF4a) (AID 2282982; active = hit-call score of the fitted dose curve at least 0.9, where 1 is the maximum); settings: HepG2 HNF4a transactivation reporter, mRNA readout
In short: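 Endpoint reflects transcriptional activation of a GAL4-UAS reporter by an HNF4a-GAL4 chimera in transfected HepG2 cells, 24 h post-dosing. Fluorescence from RT-PCR products separated by capillary electrophoresis; DMSO baseline.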

[16] = ATG_M_32_TRANS: Attagene TRANS-FACTORIAL HepG2 Assay for M32 Transcription Factor (Internal Marker) (AID 2282984; active = hit-call score of the fitted dose curve at least 0.9, where 1 is the maximum;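 also: transcript level of a background control reporter unit measured by RT-PCR and capillary electrophoresis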); settings: HepG2 Attagene TRANS M32 internal marker reporter
In short: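 Internal-marker readout from a multiplexed transcription reporter panel. HepG2 cells were transfected with GAL4-UAS reporter units, treated 24 hours, and reporter transcript levels determined by fluorescence after RT-PCR and capillary separation.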

[17] = biological target: Oxysterols receptor LXR-beta (Homo sapiens) (UniProt P55055); assay: ATG_LXRb_TRANS: Attagene TRANS-FACTORIAL HepG2 Assay for human Liver X Receptor beta (LXRb) (AID 2282981; active = hit-call score of the fitted dose curve at least 0.9, where 1 is the maximum); settings: HepG2 Attagene TRANS GAL4-LXRb reporter, mRNA
In short: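 Multiplexed reporter assay, HepG2, 24 h dosing. Fluorescence of labelled RT-PCR products after capillary electrophoresis gives transcript level; positive fitting direction relative to DMSO.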

[18] = biological target: Oxysterols receptor LXR-alpha (Homo sapiens) (UniProt Q13133); assay: ATG_LXRa_TRANS: Attagene TRANS-FACTORIAL HepG2 Assay for human Liver X Receptor alpha (LXRa) (AID 2282980; active = hit-call score of the fitted dose curve at least 0.9, where 1 is the maximum); settings: HepG2 Attagene TRANS reporter, LXRa transactivation
In short: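 HepG2 cells were transiently transfected with multiplexed reporter units driven by chimeric LXRa–GAL4 fusion proteins, then dosed for 24 h. Reporter mRNA was quantified by RT-PCR, fluorescent labelling and capillary electrophoresis; gain of signal fitted against DMSO baseline.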

Measured: AC50

Sequence of Transcriptional activator Myb (Homo sapiens) (P10242 whole entry, looked up): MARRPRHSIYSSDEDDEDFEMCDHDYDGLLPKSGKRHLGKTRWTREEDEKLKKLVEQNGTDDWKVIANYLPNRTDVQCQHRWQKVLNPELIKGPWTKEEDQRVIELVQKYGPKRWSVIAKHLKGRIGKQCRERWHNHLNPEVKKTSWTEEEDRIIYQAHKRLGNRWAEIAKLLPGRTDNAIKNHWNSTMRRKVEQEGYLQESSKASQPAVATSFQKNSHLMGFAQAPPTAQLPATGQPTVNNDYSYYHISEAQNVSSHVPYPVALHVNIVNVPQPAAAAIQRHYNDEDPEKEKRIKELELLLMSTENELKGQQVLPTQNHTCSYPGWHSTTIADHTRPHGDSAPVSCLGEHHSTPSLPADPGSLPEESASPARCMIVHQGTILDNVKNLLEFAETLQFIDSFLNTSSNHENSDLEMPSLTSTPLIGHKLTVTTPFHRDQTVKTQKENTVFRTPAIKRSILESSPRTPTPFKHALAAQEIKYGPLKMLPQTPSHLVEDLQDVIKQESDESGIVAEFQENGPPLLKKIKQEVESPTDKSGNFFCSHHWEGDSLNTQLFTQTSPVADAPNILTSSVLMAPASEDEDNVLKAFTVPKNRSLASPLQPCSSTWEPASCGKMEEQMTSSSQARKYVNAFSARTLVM
Sequence of Bile acid receptor (Homo sapiens) (Q96RI1 whole entry, looked up, the tested form may be a part): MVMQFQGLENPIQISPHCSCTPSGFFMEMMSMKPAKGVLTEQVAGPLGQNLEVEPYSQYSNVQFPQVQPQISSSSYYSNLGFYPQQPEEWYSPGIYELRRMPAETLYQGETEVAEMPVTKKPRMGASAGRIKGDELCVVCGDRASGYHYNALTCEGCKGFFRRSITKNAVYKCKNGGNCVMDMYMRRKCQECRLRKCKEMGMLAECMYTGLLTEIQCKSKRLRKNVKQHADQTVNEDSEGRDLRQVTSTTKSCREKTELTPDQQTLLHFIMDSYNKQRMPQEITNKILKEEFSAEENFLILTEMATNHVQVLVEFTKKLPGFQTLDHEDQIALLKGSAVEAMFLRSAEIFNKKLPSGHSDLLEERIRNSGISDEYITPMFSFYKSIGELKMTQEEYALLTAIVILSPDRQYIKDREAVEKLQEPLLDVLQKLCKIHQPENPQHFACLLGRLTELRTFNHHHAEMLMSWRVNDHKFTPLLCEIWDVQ
Sequence of Cellular tumor antigen p53 (Homo sapiens) (P04637 whole entry, looked up): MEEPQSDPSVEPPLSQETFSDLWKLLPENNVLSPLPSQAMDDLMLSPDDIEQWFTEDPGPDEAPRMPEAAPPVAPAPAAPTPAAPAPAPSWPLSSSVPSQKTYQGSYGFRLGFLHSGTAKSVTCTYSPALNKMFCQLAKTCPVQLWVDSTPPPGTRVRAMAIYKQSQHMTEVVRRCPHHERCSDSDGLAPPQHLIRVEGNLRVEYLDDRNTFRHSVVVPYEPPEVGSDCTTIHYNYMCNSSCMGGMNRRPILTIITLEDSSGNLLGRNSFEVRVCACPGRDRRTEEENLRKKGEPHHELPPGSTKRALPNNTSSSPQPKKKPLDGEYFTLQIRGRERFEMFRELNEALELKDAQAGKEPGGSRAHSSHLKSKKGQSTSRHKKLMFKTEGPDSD
Sequence of Nuclear respiratory factor 1 (Homo sapiens) (Q16656 whole entry, looked up): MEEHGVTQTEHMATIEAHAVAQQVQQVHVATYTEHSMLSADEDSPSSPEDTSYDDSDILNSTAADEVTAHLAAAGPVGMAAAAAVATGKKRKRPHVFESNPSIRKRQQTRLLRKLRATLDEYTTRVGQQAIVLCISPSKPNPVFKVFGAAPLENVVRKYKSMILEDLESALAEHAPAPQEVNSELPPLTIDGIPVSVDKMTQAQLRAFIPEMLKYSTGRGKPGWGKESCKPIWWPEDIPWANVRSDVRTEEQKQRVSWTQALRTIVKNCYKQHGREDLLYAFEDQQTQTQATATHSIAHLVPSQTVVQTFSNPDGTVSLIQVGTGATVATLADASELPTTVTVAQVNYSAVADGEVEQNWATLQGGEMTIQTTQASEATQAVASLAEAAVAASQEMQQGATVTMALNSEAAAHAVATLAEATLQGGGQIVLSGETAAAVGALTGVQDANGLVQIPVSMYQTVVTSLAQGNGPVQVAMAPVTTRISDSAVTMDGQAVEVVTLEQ
Sequence of Nuclear receptor subfamily 4 group A member 2 (Homo sapiens) (P43354 whole entry, looked up): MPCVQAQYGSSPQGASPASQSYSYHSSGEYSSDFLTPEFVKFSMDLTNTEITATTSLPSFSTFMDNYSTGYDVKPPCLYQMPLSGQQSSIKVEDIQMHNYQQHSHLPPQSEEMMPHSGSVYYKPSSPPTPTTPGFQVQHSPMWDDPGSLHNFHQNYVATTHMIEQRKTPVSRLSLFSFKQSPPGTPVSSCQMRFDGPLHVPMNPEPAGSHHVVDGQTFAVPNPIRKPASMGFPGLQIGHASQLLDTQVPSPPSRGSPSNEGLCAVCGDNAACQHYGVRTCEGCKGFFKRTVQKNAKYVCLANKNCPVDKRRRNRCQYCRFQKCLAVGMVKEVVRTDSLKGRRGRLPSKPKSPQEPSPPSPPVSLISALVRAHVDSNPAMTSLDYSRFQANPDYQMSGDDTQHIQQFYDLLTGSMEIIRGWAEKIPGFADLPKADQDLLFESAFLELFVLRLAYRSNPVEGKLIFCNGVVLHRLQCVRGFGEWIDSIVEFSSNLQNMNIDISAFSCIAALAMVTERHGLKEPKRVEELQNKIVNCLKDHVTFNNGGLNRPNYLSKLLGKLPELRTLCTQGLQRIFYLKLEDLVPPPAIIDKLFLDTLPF
Sequence of Hepatocyte nuclear factor 4-alpha (Homo sapiens) (P41235 whole entry, looked up, the tested form may be a part): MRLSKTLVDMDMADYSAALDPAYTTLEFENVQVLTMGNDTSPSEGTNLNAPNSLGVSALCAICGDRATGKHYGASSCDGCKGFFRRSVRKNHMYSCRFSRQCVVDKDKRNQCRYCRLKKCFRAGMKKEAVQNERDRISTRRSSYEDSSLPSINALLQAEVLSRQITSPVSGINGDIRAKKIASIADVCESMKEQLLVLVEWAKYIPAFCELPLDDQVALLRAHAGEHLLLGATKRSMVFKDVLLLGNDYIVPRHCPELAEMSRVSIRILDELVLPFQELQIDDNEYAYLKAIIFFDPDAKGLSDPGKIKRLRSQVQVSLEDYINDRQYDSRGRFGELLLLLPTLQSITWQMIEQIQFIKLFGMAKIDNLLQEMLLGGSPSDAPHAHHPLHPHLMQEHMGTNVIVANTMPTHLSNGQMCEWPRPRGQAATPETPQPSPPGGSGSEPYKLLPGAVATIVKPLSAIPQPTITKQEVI
Sequence of Myc proto-oncogene protein (Homo sapiens) (P01106 whole entry, looked up): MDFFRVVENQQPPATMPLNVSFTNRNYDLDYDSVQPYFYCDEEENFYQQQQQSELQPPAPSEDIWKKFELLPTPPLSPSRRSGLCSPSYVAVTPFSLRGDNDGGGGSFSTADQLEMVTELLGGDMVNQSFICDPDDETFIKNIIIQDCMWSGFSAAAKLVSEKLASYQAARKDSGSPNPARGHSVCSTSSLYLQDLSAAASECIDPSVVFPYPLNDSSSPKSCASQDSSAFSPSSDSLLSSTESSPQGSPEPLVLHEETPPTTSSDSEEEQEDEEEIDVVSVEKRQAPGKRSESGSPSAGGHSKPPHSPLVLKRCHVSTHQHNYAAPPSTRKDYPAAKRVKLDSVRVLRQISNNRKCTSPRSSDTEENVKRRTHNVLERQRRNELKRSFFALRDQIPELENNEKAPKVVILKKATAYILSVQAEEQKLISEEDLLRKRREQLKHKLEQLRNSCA
Sequence of Oxysterols receptor LXR-beta (Homo sapiens) (P55055 whole entry, looked up, the tested form may be a part): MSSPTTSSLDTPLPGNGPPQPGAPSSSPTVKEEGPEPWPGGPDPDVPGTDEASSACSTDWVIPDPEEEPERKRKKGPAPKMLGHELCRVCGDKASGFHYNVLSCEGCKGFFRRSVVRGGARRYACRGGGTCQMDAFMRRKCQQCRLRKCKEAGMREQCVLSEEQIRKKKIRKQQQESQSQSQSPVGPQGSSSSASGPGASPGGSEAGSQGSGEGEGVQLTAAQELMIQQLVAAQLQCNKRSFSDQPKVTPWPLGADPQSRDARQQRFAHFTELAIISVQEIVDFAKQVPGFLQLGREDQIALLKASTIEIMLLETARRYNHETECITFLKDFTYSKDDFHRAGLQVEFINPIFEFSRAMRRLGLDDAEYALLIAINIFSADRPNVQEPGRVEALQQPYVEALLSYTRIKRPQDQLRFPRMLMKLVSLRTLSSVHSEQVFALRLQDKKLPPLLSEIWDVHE
Sequence of Oxysterols receptor LXR-alpha (Homo sapiens) (Q13133 whole entry, looked up, the tested form may be a part): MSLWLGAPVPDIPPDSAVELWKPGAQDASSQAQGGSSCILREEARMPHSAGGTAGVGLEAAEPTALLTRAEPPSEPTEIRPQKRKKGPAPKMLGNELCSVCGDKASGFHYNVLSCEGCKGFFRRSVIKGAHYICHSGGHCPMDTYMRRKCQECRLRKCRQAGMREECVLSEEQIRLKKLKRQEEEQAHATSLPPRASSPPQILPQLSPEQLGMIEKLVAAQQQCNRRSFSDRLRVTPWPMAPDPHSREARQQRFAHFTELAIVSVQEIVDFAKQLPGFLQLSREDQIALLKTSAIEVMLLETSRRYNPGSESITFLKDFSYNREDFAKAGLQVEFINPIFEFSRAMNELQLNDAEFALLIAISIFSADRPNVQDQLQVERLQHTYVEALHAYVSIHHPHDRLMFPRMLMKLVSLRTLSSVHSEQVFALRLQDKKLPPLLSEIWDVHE

OC(O)C(F)(F)C(F)(F)F
active: [8] 127 µM | [9] 93.6 µM | [11] 121 µM
not listed: [15] | [16] | [17] | [18]
inactive: all other assays above

CN(N=O)C(=O)N[C@@H]1[C@@H](O)[C@H](O)[C@@H](CO)O[C@@H]1O
not listed: [3] | [8] | [12] | [13] | [14] | [17] | [18]
inactive: all other assays above

Cc1ccc(S(=O)(=O)C(I)I)cc1
inactive: [15] | [2] | [16] | [3]
active: [4] 17.4 µM | [5] 7.84 µM | [6] 8.6 µM | [7] 8.6 µM | [8] 19.5 µM | [9] 15.9 µM | [10] 8.98 µM | [11] 8.91 µM | [12] 1.85 µM | [14] 3.06 µM

O=C=Nc1cccc2c(N=C=O)cccc12
not listed: [1] | [2] | [3] | [13] | [15] | [16] | [18]
inactive: all other assays above

CCN=C1C=CC(=C(c2ccc(N(CC)CC)cc2)c2ccc(N(CC)CC)cc2)c2ccccc21
active: [5] 1.04 µM | [9] 0.0811 µM | [10] 0.566 µM | [11] 0.917 µM | [12] 1.96 µM and 1.79 µM | [14] 2.64 µM and 2.81 µM
inactive: [1] | [15] | [4] | [6] | [7] | [8]

CC(C)(C)c1cc(CCC(=O)OCC(COC(=O)CCc2cc(C(C)(C)C)c(O)c(C(C)(C)C)c2)(COC(=O)CCc2cc(C(C)(C)C)c(O)c(C(C)(C)C)c2)COC(=O)CCc2cc(C(C)(C)C)c(O)c(C(C)(C)C)c2)cc(C(C)(C)C)c1O
not listed: [1] | [11] | [12] | [13] | [14] | [16] | [18]
inactive: all other assays above

Nc1cc([N+](=O)[O-])cc(Cl)c1O
not listed: [1] | [3] | [13] | [15] | [17] | [18]
inactive: all other assays above

O=C(F)C1(F)C(F)(F)C(F)(F)C(F)(F)C(F)(F)C1(F)F
not listed: [2] | [13] | [15] | [18]
inactive: all other assays above

OCCCCC(F)(F)C(F)(F)C(F)(F)C(F)(F)F
not listed: [3] | [17] | [18]
inactive: all other assays above

OCC1CCCO1 (stereo unspecified)
not listed: [1] | [3] | [12] | [13] | [14] | [15]
inactive: all other assays above
